Reference: PubChem BioAssay (NCI)
The panel holds about 83,000 compounds, 20% with a hit somewhere; the sample as a whole holds those more often.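 96-well plates, one dose, 48 hours. Percent growth reported; active if below 10.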 Activity calls are given as the source filed them.

Columns and labels:
Experiment in all cases: NCI-60 one-dose screen, 48 h (100 = growth as untreated, 0 = no growth, -100 = all killed)
Conditions in all cases: 10 µM unless noted
NCI-H23 lung = test system: NCI-H23 lung
NCI-H226 lung = test system: NCI-H226 lung
NCI-H322M lung = test system: NCI-H322M lung
HOP-62 NSCLC = test system: HOP-62 NSCLC
NCI-H460 lung = test system: NCI-H460 lung
HOP-92 NSCLC = test system: HOP-92 NSCLC
NCI-H522 lung = test system: NCI-H522 lung
A549/ATCC NSCLC = test system: A549/ATCC NSCLC
786-0 renal = test system: 786-0 renal
COLO 205 colon = test system: COLO 205 colon

Measured: growth

CCOC(=O)c1c2ncccc2n2c(=O)n(-c3ccccc3C)nnc12
inactive: NCI-H23 lung 93.6% | NCI-H226 lung 97.4% | NCI-H322M lung 89.3% | HOP-62 NSCLC 78.6% | NCI-H460 lung 95% | HOP-92 NSCLC 128% | NCI-H522 lung 93.3% | A549/ATCC NSCLC 102% | 786-0 renal 98% | COLO 205 colon 108%

O=c1cc(C2NNC(=S)N2)c2ccc3ccccc3c2o1 (stereo not given)
inactive: NCI-H23 lung 91.6% | NCI-H226 lung 101% | NCI-H322M lung 101% | HOP-62 NSCLC 95.1% | NCI-H460 lung 98.6% | HOP-92 NSCLC 103% | NCI-H522 lung 87.1% | A549/ATCC NSCLC 108% | 786-0 renal 100% | COLO 205 colon 104%

Cc1ccc(/C=C/c2c(C(=O)/C=C/c3ccc(Cl)cc3)c(C)nc3ccccc23)cc1
active: NCI-H23 lung 2.79% | NCI-H226 lung -30.4% | HOP-62 NSCLC 3.89% | NCI-H460 lung -73.9% | HOP-92 NSCLC 0.669% | NCI-H522 lung 5.16% | 786-0 renal -17.5% | COLO 205 colon 6.99%
inactive: NCI-H322M lung 51.7% | A549/ATCC NSCLC 78.8%

COC1=CC(=O)C[C@@H](C)[C@]12Oc1c(Cl)c(OC)cc(OC)c1C2=O
inactive: NCI-H23 lung 93.5% | NCI-H226 lung 99.9% | NCI-H322M lung 105% | HOP-62 NSCLC 88.3% | NCI-H460 lung 110% | HOP-92 NSCLC 89.4% | NCI-H522 lung 80.5% | A549/ATCC NSCLC 97.5% | 786-0 renal 99.2% | COLO 205 colon 106%

Cc1cccc(Cc2cnc(NC(=O)c3ccc4nnsc4c3)s2)c1
inactive: NCI-H23 lung 92.7% | NCI-H226 lung 102% | NCI-H322M lung 97.4% | HOP-62 NSCLC 79.8% | NCI-H460 lung 114% | HOP-92 NSCLC 74.7% | NCI-H522 lung 77% | A549/ATCC NSCLC 96.2% | 786-0 renal 96% | COLO 205 colon 94.8%

NC(=N\N=C/c1ccccc1[N+](=O)[O-])/C(N)=N\N=C/c1ccccc1[N+](=O)[O-]
inactive: NCI-H23 lung 104% | NCI-H226 lung 107% | NCI-H322M lung 146% | HOP-62 NSCLC 94% | NCI-H460 lung 104% | HOP-92 NSCLC 89% | NCI-H522 lung 89.3% | A549/ATCC NSCLC 114% | 786-0 renal 103% | COLO 205 colon 109%

Cc1ccc(-n2nc3c(c(C#N)c2=O)CC(c2ccccc2Cl)C([N+](=O)[O-])=C3O)cc1 (stereo not given)
inactive: NCI-H23 lung 101% | NCI-H226 lung 102% | NCI-H322M lung 101% | HOP-62 NSCLC 91% | NCI-H460 lung 99.3% | HOP-92 NSCLC 103% | NCI-H522 lung 89% | A549/ATCC NSCLC 95.4% | 786-0 renal 102% | COLO 205 colon 108%

COc1cc(OC)cc(C2CC(=O)Nc3c2c(C)nn3-c2nc3ccccc3[nH]2)c1 (stereo not given)
inactive: NCI-H226 lung 36.5% | NCI-H322M lung 59.9% | A549/ATCC NSCLC 15.2% | 786-0 renal 25.4% | COLO 205 colon 51.4%
active: NCI-H23 lung 5.52% | HOP-62 NSCLC -44.2% | NCI-H460 lung 5.89% | HOP-92 NSCLC 0.274% | NCI-H522 lung 3.99%

CCN(CC)c1ccc(C(=O)c2ccc(N(CC)CC)cc2)cc1
active: NCI-H23 lung 3.77% | NCI-H460 lung 6.72% | NCI-H522 lung 3.66% | 786-0 renal 4.16% | COLO 205 colon -29%
inactive: NCI-H226 lung 48.5% | NCI-H322M lung 54.7% | HOP-62 NSCLC 29.2% | HOP-92 NSCLC 51.2% | A549/ATCC NSCLC 31.9%

Cc1ccc(-c2cc3c(cc2O)C2CCCCC2(N2CCOCC2)O3)cc1 (stereo not given)
inactive: NCI-H23 lung 94.8% | NCI-H226 lung 108% | NCI-H322M lung 101% | HOP-62 NSCLC 110% | NCI-H460 lung 103% | HOP-92 NSCLC 85.7% | NCI-H522 lung 82.7% | A549/ATCC NSCLC 96.1% | 786-0 renal 108% | COLO 205 colon 113%

COc1ccc(/C=C/c2c(C(=O)/C=C/c3cccs3)c(C)nc3ccccc23)cc1
inactive: NCI-H23 lung 67.3% | NCI-H226 lung 76% | NCI-H322M lung 89.7% | HOP-62 NSCLC 93.2% | NCI-H460 lung 83.6% | HOP-92 NSCLC 42.7% | NCI-H522 lung 62.6% | A549/ATCC NSCLC 92.5% | 786-0 renal 90.6% | COLO 205 colon 78.4%

COc1ccccc1CNCCCN1C(=O)c2ccc3c4c(ccc(c24)C1=O)C(=O)N(CCCNCCCCN)C3=O
active: NCI-H23 lung -38.6% | NCI-H226 lung -56.5% | NCI-H322M lung -10.1% | HOP-62 NSCLC -31% | NCI-H460 lung -46.2% | HOP-92 NSCLC -16% | NCI-H522 lung -84% | A549/ATCC NSCLC -65% | 786-0 renal 0.16% | COLO 205 colon -81.5%

CCN(CC)CCCC(C)Nc1c2ccc(Cl)cc2nc2ccc(O)cc12 (stereo not given)
active: COLO 205 colon -16.4%
inactive: NCI-H23 lung 46.2% | NCI-H226 lung 39.4% | NCI-H322M lung 38% | HOP-62 NSCLC 42.1% | NCI-H460 lung 14.7% | HOP-92 NSCLC 50.3% | NCI-H522 lung 37% | A549/ATCC NSCLC 24.4% | 786-0 renal 22.3%
